Assay results as given in the supplement of paper PMC6555819.

Columns and labels:
Test in all cases: PBM binding z-score (relative to random genomic background probes); higher = stronger binding; sequences stand for … in GC…GCGATTGACAGCGTAGAATGAAGG
[1] = system: PPARg:RXRa DBDmut IVT, anti-RXR (DBD mutation: RXRa K156A/R161A, NR concentration 270 nM, RXRa partner concentration 90 nM)
Outline: (§1)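 Scanned fluorescence from custom Agilent 4×180K protein-binding microarrays was regression-normalized. Binding z-scores use random background probes as reference. Ligand-free nuclear receptor dimers were incubated on the arrays for 1 h and detected with antibodies against each partner (one per run).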

[2] = system: PPARg:RXRa IVT, anti-PPARg (NR concentration 270 nM, RXRa partner concentration 90 nM)
Outline: as §1

[3] = system: PPARg DBDmut:RXRa IVT, anti-PPARg (DBD mutation: PPARg1 K132A/R137A, NR concentration 270 nM, RXRa partner concentration 90 nM)
Outline: as §1

[4] = system: PPARg DBDmut IVT, anti-PPARg (DBD mutation: PPARg1 K132A/R137A, NR concentration 270 nM)
Outline: as §1

[5] = system: PPARg homodimer (NR concentration 180 nM)
Outline: as §1

[6] = system: PXR:RXRa (NR concentration 270 nM, RXRa partner concentration 90 nM)
Outline: as §1

[7] = system: PXR homodimer (NR concentration 270 nM)
Outline: as §1

[8] = system: RARa:RXR (NR concentration 270 nM, RXRa partner concentration 90 nM)
Outline: as §1

[9] = system: RARa homodimer (NR concentration 270 nM)
Outline: as §1

[10] = system: RARb:RXRa (NR concentration 270 nM, RXRa partner concentration 90 nM)
Outline: as §1

Sequence	PBM binding z-score [1]	PBM binding z-score [2]	PBM binding z-score [3]	PBM binding z-score [4]	PBM binding z-score [5]	PBM binding z-score [6]	PBM binding z-score [7]	PBM binding z-score [8]	PBM binding z-score [9]	PBM binding z-score [10]
TCATATAGGTAAACATGTGAAAGTCCGTAAGTTA	4.4	3.17	1.32	1.79	0.718	0.808	0.34	0.815	1.18	0.412
TCTGCTAGGTCAACGATGGTTAGCTAATCTGCTA	4.04	4.11	0.206	0.0855	0.625	1.24	-0.803	2.11	-0.888	4.14
TCATATAGGTAAAGGTGAGAGTCGAACGATATGA	4.15	4	1.24	1.62	0.906	0.649	0.0264	1.29	0.387	1.69
CCAGACAGGTGAGAAGGTAACGCAGCCTCGATTA	1.37	0.83	-0.151	-0.199	0.904	0.0317	0.012	0.312	0.438	0.806
CAAACTAGGTCATGAAAGGTCAAAGTCGAATGAC	8.27	8.84	5.43	7.62	9.18	7.23	2.71	7.33	4.32	5.36
GATACAGGGTCAGCTAGAGGCCAGAGAATGGAAA	1.5	2.31	0.246	-1.1	2.84	3.34	0.000802	4.73	0.734	4.34
CCTACTGGGCCAAAAAGGTGATTGATGCCGATAA	2.58	2.98	-0.0281	-0.242	0.459	-0.0996	-0.324	-0.0994	-0.0492	0.271
ATCTCTAGGTAAAAGTTCAGTGGATCCCGAGGAT	2.25	3.58	1.28	1.66	1.32	2.05	1.71	1.76	1.18	2.41
GATACACGGTCAGCTAGAGGCCAGAGTATGGAAA	-0.219	0.135	-0.178	-0.554	0.453	-0.394	-0.5	0.205	-0.0449	2.51
CCTCTGAGGACAGAAGGTCAGAGCTGTCCGCTTT	0.612	0.36	-0.397	-1.71	1.53	1.95	-0.313	2.59	-0.25	3.44
GCTCGGAGGACAAGGTCAGAGTTTTGTCCGTAGA	0.207	0.996	-0.873	-1.18	0.43	1.95	0.373	2.23	-0.47	3.46
GGAACGAGGGCATTCGAGTTGAAAGCATGGCGAT	2.58	2.01	-0.14	-0.111	0.301	3.96	1.15	1.18	-0.521	1.71
ATCTCTAGGTAATACTCAGTTCAGTGAAGAACGC	2.77	1.87	1.44	1.47	1.53	1.58	2.24	0.858	2.17	0.79
TCTTGTAGATCAACAGGAGGTTAAGCAAGATCGA	1.61	0.884	0.4	0.795	-0.0893	0.934	0.136	1.22	-0.27	0.659
AGTCAAAGTTCACTAGGTAACGTACGATTCAGCT	3.29	5.13	1.36	1.27	3.23	4.37	3.12	3.45	1.53	4.71
GCATAGAGGTAATACAAGGTGAAAGTCCGATTGT	1.06	1.35	0.658	0.616	0.00249	1.03	-0.217	1.18	0.413	0.751
CAGCCTAGGTCGGGGCCAGTATAGGAGGAACGTT	-0.532	-0.678	-0.979	-1.04	-0.152	-0.445	-0.795	-0.269	-1.01	1.02
TCATATAGGTAATTCAGGTGAAAGTCGGCATCTA	4.31	3.55	1.64	1.6	1.41	0.703	0.443	1.34	1.6	0.546
TCTTGTAGATCAAGCAGGTTAAAAAAGCCTGAGT	1.71	0.721	0.175	0.427	0.249	0.876	0.157	0.523	0.0055	0.189
GCTAGCAGCCCATTTGGGTCACTCAATGACGGGC	-0.167	0.995	-0.831	-1.56	-0.798	-0.106	-0.918	0.359	-1.15	0.893
AGTCGAAGTTCACTAGGTAACGTAAGATTCAGCT	1.76	3.45	0.653	0.81	0.849	1.88	1.18	0.939	0.371	2.91
CAGACAGGGTCAGCTAGGCCAGAGTAGGGACGGC	0.343	1.7	-0.372	-0.169	1.26	1.72	-0.203	2.83	-0.174	3.84
ATCTCTAGGTAAAGATAGTTCGGTGAATGCAAAT	2.2	1.58	0.574	0.789	0.784	0.102	0.511	0.121	0.697	0.0855
TCGAGTAGGTTTGGGGCATTCAGAATGGCGTCGA	0.667	-0.179	-0.869	-0.587	-0.00492	-0.143	-0.414	-0.156	-0.479	-0.00663
